# Laboratory results published in PubChem BioAssay (NCI).
# About 79,000 compounds went through this panel and 15% of them were active in at least one assay; those are over-represented in the sample as a whole. Unmarked numbers belong to inactive results. Calls of active or inactive are those of the source. Rule as the data show it: active = growth inhibition above about 70%; inactive = the rest.
# Experiments:
# [1] = NCI Yeast Anticancer Drug Screen. Data for the rad50 strain (AID 155);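 also: 0% = growth of vehicle-only cultures of the same strain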; details: S. cerevisiae rad50 strain growth inhibition; at 50.0 µM; stronger effect = higher value
# Outline: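 DNA repair mutant yeast, compound exposure, growth read-out; inhibition is taken relative to vehicle.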
# [2] = NCI Yeast Anticancer Drug Screen. Data for the mec2-1 strain (AID 157); details: S. cerevisiae mec2-1 strain, at 50.0 µM, stronger effect = higher value
# Outline: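 Readout is yeast growth inhibition, normalised to vehicle-treated controls, in the mec2-1 strain exposed to compound.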
# [3] = NCI Yeast Anticancer Drug Screen. Data for the sgs1 mgt1 strain (AID 161);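 also: 0% = growth of cultures given vehicle only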; details: S. cerevisiae sgs1 mgt1 strain, at 50.0 µM, stronger effect = higher value
# Outline: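 Compounds are added to genetically altered yeast, and growth is compared with cultures given vehicle alone to give percent inhibition.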
# [4] = NCI Yeast Anticancer Drug Screen. Data for the cln2 rad14 strain (AID 165);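 also: 0% = growth equal to vehicle treated cultures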; details: S. cerevisiae cln2 rad14 strain, at 50.0 µM, stronger effect = higher value
# Outline: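 Relative to vehicle controls, growth inhibition of compound-treated cln2 rad14 yeast was recorded.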
# [5] = NCI Yeast Anticancer Drug Screen. Data for the bub3 strain (AID 167); details: S. cerevisiae bub3 mutant strain, at 50.0 µM, stronger effect = higher value
# Outline: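 In this screen, a yeast mutant lacking normal mitotic checkpoint function is challenged with compound. Relative growth versus vehicle gives the inhibition value.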
# [6] = NCI Yeast Anticancer Drug Screen. Data for the mlh1 rad18 strain (AID 175); details: S. cerevisiae mlh1 rad18 strain growth inhibition; at 50.0 µM; stronger effect = higher value
# Outline: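 Test agents were incubated with a yeast strain of defined genotype (DNA damage repair defect). Inhibition of growth was derived by comparison with vehicle-exposed cultures.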
Structure (SMILES),growth inhibition [1],growth inhibition [2],growth inhibition [3] [%],growth inhibition [4],growth inhibition [5],growth inhibition [6]
Cc1nc(C(N)=S)sc1C(=O)/C=C/c1c(O)ccc2ccccc12,49.4%,9.55%,33.4,23.8%,31.1%,40.3%
CCCCS(=O)(=O)C1CCCC1=O (stereo not given),-3.5%,5.5%,-2.55,-7.1%,1.45%,1.9%
C=Cc1ccc(S(N)(=O)=O)cc1,-7.45%,15.4%,-7.55,-16.6%,-12.7%,-2.25%
N=c1oc2cc(O)ccc2cc1C(=O)NCc1ccccc1,17.8%,27.4%,-2.9,20.4%,-8.25%,-7.15%
NC(CCC(F)(F)F)C(=O)O (stereo not given),-4.1%,-7.95%,7.2,18.6%,17.5%,6.65%
NC(=O)N/N=C(/Cl)C(=O)NNC(N)=O,-4.4%,6.25%,-10.5,-81.2%,-0.95%,-27.1%
O=[N+]([O-])c1cc2c3ccccc3c([N+](=O)[O-])cc2c2ccccc12,-10.2%,-14.8%,-8.6,-15.2%,-10.5%,10.7%
CN(C)c1ncnc2ncn(C3OC(CO)C(O)C3O)c12 (stereo not given),67.6%,46.6%,60.2,7.3%,-13.2%,61.7%
O=C(CC(=O)N(C(=O)/C=C\c1ccccc1)c1ccc(Cl)cc1)N1N=C(c2ccccc2)C(N=Nc2cccc([N+](=O)[O-])c2)C1=O (stereo not given),7.5%,3.45%,9.5,1.75%,14.7%,5.5%
O=C1OC2(c3ccc(O)cc3Oc3cc(O)ccc32)c2ccccc21,6.6%,0.55%,10.2,26.7%,-0.05%,-1.2%
CC[C@]12C=CCN3CCC4(c5cc([C@@]6(C(=O)OC)CC7CN(CCc8c6[nH]c6ccccc86)C[C@@H]6CCC[C@H]76)c(OC)cc5N(C)C4[C@](O)(C(=O)OC)C1OC(C)=O)C32 (stereo not given in full),-9.2%,3.8%,-30.6,-22.1%,-45%,9.3%
Nc1ccc2nc(-c3ccccc3)[nH]c2c1,-13.8%,-8.65%,-13.3,1.55%,0.6%,-3.8%
CCOC1CCC(C(=O)CC)C(C#N)(C#N)C1(C#N)C#N (stereo not given),22.6%,13.7%,4.75,12.8%,11.8%,7.8%
CCCCCC1CCC(O)CC1 (stereo not given),16.1%,6.55%,21.1,-61.4%,4.2%,-7.55%
COc1ccc(N2C(=O)C3c4[nH]c5ccc(F)cc5c4C4CCC(C(C)(C)C)CC4C3C2=O)cc1 (stereo not given),-7.05%,-2.3%,1.55,7.45%,-3.2%,22.1%
CCOC(=O)C1=C(C)C/C(=N/NC(N)=O)CC1,6.35%,-17.9%,-0.95,0.05%,-0.95%,-7.85%
COc1cc2c[n+](C)c3ccccc3c2cc1OC,4.75%,12%,-16.6,-7.3%,-21.1%,-6.35%
O=S(O)CCCCSSCC(O)CO (stereo not given),22.5%,9.65%,15.2,63.5%,24.1%,13.7%

Structure (SMILES),growth inhibition [1],growth inhibition [2],growth inhibition [3] [%],growth inhibition [4],growth inhibition [5],growth inhibition [6]
CC(N)c1ccc(OCCOc2ccc(C(C)(C)CC(C)(C)C)cc2)cc1 (stereo not given),98.9% (active),99% (active),42.7,97.7% (active),98.9% (active),99% (active)
C1=CC(=P(c2ccccc2)(c2ccccc2)c2ccccc2)C=C1,20.4%,25.1%,10.4,38.8%,4.3%,34%
COc1ccc(C(Cc2cc(OC)c(OC)cc2Br)NC=O)cc1OC (stereo not given),0.3%,7.35%,-7.55,-3.15%,5%,31.4%
O=C1CCC=Cc2c(O)ccc(O)c21,8.65%,-5.25%,17.8,0.55%,-1.1%,27.9%
O=C(O)c1ccccc1SC(Sc1ccccc1C(=O)O)c1ccc2c(c1)OCO2,11.3%,-11.9%,2.85,-11.6%,33.6%,28%
CCOC(=O)/N=c1/nc(N(C)C)ss1,-18.9%,-29.6%,4.15,-19.6%,-9.4%,-5.05%
OC1CC2C=CC1CC2 (stereo not given),14.9%,10.3%,2.4,13.2%,25.1%,14.4%
CCN(CC)CCOC(=O)c1c(C)c(C)cc(C)c1C,-17.4%,-5.45%,-6.45,-29.5%,-8.3%,-7.7%
COc1ccc(OC)c(N=Nc2cc(OC)ccc2OC)c1,-13.6%,-7.8%,1.1,-13.8%,3.3%,-11.9%
CC(=O)c1cc2c(Br)cccc2oc1=O,-38%,-42.4%,-32.5,-3.3%,-42.9%,-36.2%
CCCCCCCCCCCC(=O)OCCSC#N,-7.45%,0.1%,-2,-21.4%,-0.2%,0.05%
CCCCNc1nc(SC)nc2nc[nH]c12,-9.35%,-9.65%,-41.1,-21.2%,-26.4%,-3.9%
C=CCOC(=O)C1CC(C)=CC(C)C1C (stereo not given),23.5%,3.6%,-13.7,-46.4%,-12.1%,5.2%
CCOP(=O)(OCC)C(F)(F)Cc1cnc(C)c2c1COC(C)(C)O2,-14.8%,-34.8%,-32.5,-16.7%,17.9%,-27.3%
O=C(Cc1nc2ccc(C(=O)c3ccccc3)cc2[nH]c1=O)C(=O)Nc1ccc(Br)cc1,-27.6%,-28.9%,-2.65,-9.4%,-3.3%,-3.7%
COc1ccccc1NC(=O)C1=C(C)NC(C)=C(C(=O)Nc2ccccc2OC)C1c1ccccc1OC,15.2%,-6.65%,-26.8,17.1%,0.35%,1.85%
CCOC(=O)c1ccc(C=O)cc1,15.5%,-5.75%,-4.95,6.25%,-5.8%,-11.5%
